The list is not random: actives were taken first. Their share in the collection is about 11%.
HEK cytotox: kills HEK 293 cells. HEK 293 viability, ATP luminescence (CellTiter-Glo), 48-72 h. Potency, µM (doses to about 115 µM), for inactives: at the highest dose activity change, negative = cytotoxicity, actives largely listed as inhibitors. actives 6.6% (n = 94,000). AID 1345083; note: % is set by controls: 0 for no effect and ±100 for the full control effect; nearly all actives have a fitted effect of over 60% in size
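CellTiter-Glo luminescence (cellular ATP) was read after 48 or 72 hr of compound exposure at 37 degree Celsius. Cells were HEK 293 plated at 250 cells/well.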
hNpr1 antagonist: antagonists of human natriuretic peptide receptor Npr1 | HEK293 hNpr1 GloSensor cGMP, ANP-stimulated luminescence | Potency, µM (titrated, usually from 46.3 µM), without a hit: top-dose activity change, negative = inhibition, actives largely listed as inhibitors | P16066 | actives 1.6% (n = 76,000); calls by dose curve; note: % is set by controls: 0 for no effect and ±100 for the full control effect; nearly all actives have a fitted effect of over 60% in size
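Compound pre-incubated 30 min at room temperature on GloSensor-loaded HEK293 cells stably carrying hNpr1 and the pGS-40F cGMP biosensor. Stimulation uses hNppA at 0.1 nM final; luminescence is taken at baseline and 20 min post-agonist.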
Luciferase inh: blocks purified firefly luciferase enzyme activity. purified P. pyralis luciferase, luminescence, biochemical. Potency, µM (doses to about 115 µM), actives largely listed as inhibitors. actives 2.5% (n = 76,000); note: % is set by controls: 0 for no effect and ±100 for the full control effect; nearly all actives have a fitted effect of over 65% in size
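Luminescence read by CCD imager after adding enzyme (10nM final) to wells holding compound, titrated in qHTS. Substrates 10uM each D-luciferin and ATP; buffer 50mM Tris acetate pH 7.5, 10mM Mg acetate, Tween-20, BSA.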
3T3 cytotox: NIH 3T3 cell cytotoxicity; actives 4.3% (n = 94,000); Potency, µM (doses to about 96.7 µM), inactives show top-dose activity change, negative = cytotoxicity, hits mostly inhibitors; AID 1345082; NIH 3T3 viability, CellTiter-Glo ATP luminescence, 48-72 h; note: % is set by controls: 0 for no effect and ±100 for the full control effect; nearly all actives have a fitted effect of over 55% in size
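Luminescent ATP readout (CellTiter-Glo, 10 min RT) after 48 or 72 hr compound exposure of NIH 3T3 cells seeded at 400 cells/well in 1536-well format; quantitative HTS.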
Npr1 antag conf: hNpr1 antagonism, confirmation assay. shares compounds with hNpr1 antagonist. HEK293 hNpr1 cGMP GloSensor luminescence, ANP-stimulated. Potency, µM (titrated, usually from 57.6 µM), for inactives: at the highest dose activity change, negative = inhibition, hits mostly inhibitors. actives 76% (n = 1,400); calls by dose curve; note: nearly all actives have a fitted effect of over 70% in size
Npr2 selectivity: antagonizes human Npr2, subtype selectivity check; shares compounds with hNpr1 antagonist; HEK293 hNpr2 GloSensor cGMP luminescence, CNP-stimulated; Potency, µM (highest dose often 57.6 µM), for the others: at the highest dose activity change, negative = inhibition, actives largely listed as inhibitors; actives 67% (n = 1,400); AID 1347046; calls by dose curve; note: nearly all actives have a fitted effect of over 70% in size
FLuc counter: inhibits firefly luciferase, false Npr1 antagonist flag; shares compounds with hNpr1 antagonist; purified FLuc enzyme, luminescence, Km substrate; Potency, µM (top dose mostly 57.6 µM), for inactives: at the highest dose activity change, negative = inhibition, actives largely listed as inhibitors; actives 0.7% (n = 1,400); AID 1347047; note: 0% is about no effect
GloSensor cGMP: reduces cGMP signal in GloSensor control cells | shares compounds with hNpr1 antagonist | HEK293 GloSensor cGMP, SNP-stimulated, luminescence | Potency, µM (highest dose often 57.6 µM), without a hit: at the highest dose activity change, negative = inhibition, usual class: inhibitors | actives 69% (n = 1,400); calls by dose curve; note: % is set by controls: 0 for no effect and ±100 for the full control effect; nearly all actives have a fitted effect of over 70% in size
Starred values were filed as active, the others as inactive; i = inactive; ? = inconclusive; . = no result given; [ ] = another dose, or the depositor's remark. Unless noted, calls come from the whole dose curve; as a rule, active = well fitted curve in the direction sought with a large enough effect; inconclusive = small, poorly fitted or top-dose-only effect, or another doubt; inactive = no such curve, though single readings can be large; an effect the other way counts as inactive or inconclusive. Potency is the fitted concentration of half-maximal effect.

SMILES	HEK cytotox	hNpr1 antagonist	Luciferase inh	3T3 cytotox	Npr1 antag conf	Npr2 selectivity	FLuc counter	GloSensor cGMP
CCc1ccc(C(=O)N2CCN(C(=O)c3nnn4c3COC(c3ccc(C)cc3)C4)CC2)cc1 (stereo not given)	?	?	i	-17%	19µM*	19µM*	-1%	19µM*
O=C1CC(c2ccccc2)N(C(=O)CNC(=O)c2[nH]nc3c2CCc2ccccc2-3)CCCCCN1 (stereo not given)	?	-1%	i	?	.	.	.	.
O=C(OCc1ccccc1)N1CCCN(c2cc(C3CC(O)C3)ncn2)CC1 (stereo not given)	?	8.9µM*	i	-27%	15µM*	15µM*	5%	14µM*
COc1ccccc1-c1[nH]nc2ncc(C(=O)NCC3CC3)nc12	?	?	i	?	?	25µM*	0%[86.2 µM]	3%[86.2 µM]
CN(C)C(=O)CN1C(=O)CO[C@H](c2ccc(NC(=O)c3ccc(C(F)(F)F)cc3)cc2)[C@H]1CO	-29%	3%	?	-15%	.	.	.	.
COc1ccc(NC(=O)Cc2c[nH]c3ncc(-c4ccccc4C)cc23)cc1	79µM*	35µM*	i	?	25µM*	18µM*	-8%[86.2 µM]	31µM*
Cc1nn2c(c1-c1ccccc1Oc1ccccc1)N(C(=O)Cc1ccc(O)cc1)CCC2	89µM*	20µM*	i	79µM*	35µM*	28µM*	1%[86.2 µM]	?
CC(C)c1nc(-c2ccc(OC3CCN(C(=O)c4cc(F)ccc4F)C3)cc2)no1 (stereo not given)	20µM*	11µM*	i	?	11µM*	14µM*	1%	11µM*
CC1=C(C(=O)OC(C)C)C(c2ccccc2Cl)N2C(CC(=O)N3CCCC3)=CSC2=N1 (stereo not given)	?	13µM*	i	-14%	24µM*	22µM*	-2%	?
CNC(=O)N1CCC(C2CCN(Cc3cc(F)c(F)c(F)c3)C2)CC1 (stereo not given)	-10%	-2%	i	-10%	.	.	.	.
O=C(c1cccc2[nH]ccc12)N1CCC2(CC1)N=C(c1ccc(Cl)cc1)NO2	?	11µM*	i	?	19µM*	22µM*	-16%	17µM*
Cn1ncc2c(C(=O)Nc3cccc(F)c3)cc(-c3ccccc3F)nc21	?	.	.	-20%	.	.	.	.
CC(C)Cc1ccc(S(=O)(=O)N(C)CC2CCOCC2)cc1	?	10µM*	i	-28%	15µM*	14µM*	0%	11µM*
COc1ccc(CNC(=O)c2cc3c(s2)CCN(C(=O)c2ccccc2)C3)cc1OC	?	2.5µM*	i	?	3.4µM*	4.8µM*	2%	3.1µM*
COc1cccc(-c2noc(CC3CCN(C(=O)c4ccc(OC)c(OC)c4)CC3)n2)c1	?	11µM*	i	?	9.7µM*	12µM*	1%	11µM*
COc1ccc(OCC(=O)N2CCC(Cc3nc(-c4ccc(F)cc4)no3)CC2)cc1	?	5.6µM*	i	?	4.3µM*	6.1µM*	2%	3.9µM*
COc1cccc(C(=O)NC2CCN(c3ccc4nnc(-c5ccccc5)n4n3)C2)c1 (stereo not given)	-8%	.	.	-15%	.	.	.	.
CCCn1cc(-c2ccncc2)cc1C(=O)N1CCN(c2ccccn2)CC1	?	?	i	?	.	.	.	.
Cc1nc2ccccn2c1C(=O)NC(C)c1cnn(-c2ccccn2)c1C (stereo not given)	?	4.5µM*	i	?	6.1µM*	9.7µM*	6%	4.8µM*
COc1ccc(C(=O)N[C@H]2CO[C@H]3[C@@H]2OC[C@@H]3n2nnnc2Oc2cccc(N(C)C)c2)cc1	?	7.1µM*	i	?	12µM*	12µM*	2%	9.7µM*
CCCc1ccc(S(=O)(=O)N(C)CC2CCOCC2)cc1	?	?	i	?	24µM*	?	3%	19µM*
O=C(Nc1ccc(F)cc1F)N1CCC(CCNC(=O)C2(c3ccccc3)CC2)CC1	?	5%	i	-25%	.	.	.	.
Cc1ccc(-c2cn3c(n2)CO[C@@H](CNCc2ccc(S(C)(=O)=O)cc2)C3)cc1	?	-21%[70.6 µM]	?	-28%[174 µM]	.	.	.	.
CN1C[C@@H](NC(=O)CC(C)(C)C)C[C@H]1c1nc(-c2ccc3c(c2)OCO3)no1	?	25µM*	i	?	?	?	-3%[86.2 µM]	40µM*
COc1ccc(Cl)cc1-c1ccc2c(n1)CN(CCOc1ccccc1)C(=O)CO2	100µM*	22µM*	i	?	35µM*	35µM*	1%[86.2 µM]	31µM*
SMILES	HEK cytotox	hNpr1 antagonist	Luciferase inh	3T3 cytotox	Npr1 antag conf	Npr2 selectivity	FLuc counter	GloSensor cGMP
Cc1ccc(N2CCN(C(=O)C3CCCN(c4cnn(Cc5ccccc5)c(=O)c4)C3)CC2)cc1 (stereo not given)	25µM*	10µM*	i	?	17µM*	19µM*	2%	15µM*
O=C(Nc1cc(-c2cccnc2)nn1-c1ccccc1)c1ccccc1	?	.	.	-26%	.	.	.	.
C=CCc1ccccc1OCCN(C)Cc1ncnn1CC	?	0%	i	-27%	.	.	.	.
COC(=O)CNC(=O)C1CCCN(Cc2cccc(-c3ccccc3OC)c2)C1 (stereo not given)	-26%	.	.	?	.	.	.	.
CN(C)c1ccc(C(=O)N[C@H]2CO[C@H]3[C@@H]2OC[C@@H]3n2nnnc2Oc2cccc(N(C)C)c2)cc1	?	11µM*	i	-28%	14µM*	15µM*	-3%	12µM*
COc1cccc(-c2cc(C3CCN(S(=O)(=O)c4ccc(C(C)=O)cc4)CC3)[nH]n2)c1	?	14µM*	i	?	24µM*	24µM*	-2%	24µM*
O=C(CC1CCCCC1)N1CCC(Cc2nc(-c3ccc(F)cc3)no2)CC1	?	4µM*	i	?	4.8µM*	5.4µM*	-1%	4.8µM*
COc1ccc(Cn2c(=O)c(C(=O)N3CCN(C(=O)N(C)C)CC3)nc3cccnc32)cc1	i	.	.	2%	.	.	.	.

Source: PubChem (National Center for Advancing Translational Sciences (NCATS))
